Assay outcomes (PubChem BioAssay)
In the library only some 6.9% were active in any assay of this set; here they are far more common.
PLK1 PBD block: qHTS for Inhibitors of PLK1-PDB (polo-like kinase 1 - polo-box domain): Primary Screen | Potency, µM, usual class: inhibitors | Plk1 PBD binding of FITC phosphopeptide, fluorescence polarization | actives 2.8% (n = 360,000); note: series mostly up to about 57 µM; nearly all actives have a fitted effect of over 65% in size
HP1b binding inh: HTS for Inhibitors of HP1-beta Chromodomain Interactions with Methylated Histone Tails. AlphaScreen HP1-beta / biotin-H3K9me3 peptide binding. actives 0.56% (n = 390,000). Chromobox protein homolog 1 (Homo sapiens), P83916. Potency, µM (highest dose often 114 µM), most hits filed as inhibitors. AID 540317, 2011; note: nearly all actives have a fitted effect of over 70% in size
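HP1-beta protein (50 nM final) preincubated 30 min at room temperature with biotinylated H3(1-18)K9me3 peptide (50 nM) in PBS pH 7.4, 0.01% Tween-20, then compound added for 30 min. AlphaScreen streptavidin donor/nickel chelate acceptor beads (10 ug/mL final), 30 min dark, luminescence read.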
L3MBTL1 inh: qHTS Assay for the Inhibitors of L3MBTL1; AID 485360, 2010; Potency, µM (doses to about 57.1 µM), most hits filed as inhibitors; AlphaScreen L3MBTL1–H3K9me1 peptide binding; Lethal(3)malignant brain tumor-like protein 1 (Homo sapiens), Q9Y468; actives 0.66% (n = 230,000); note: nearly all actives have a fitted effect of over 60% in size
Target sequence (Q9Y468 whole entry, looked up): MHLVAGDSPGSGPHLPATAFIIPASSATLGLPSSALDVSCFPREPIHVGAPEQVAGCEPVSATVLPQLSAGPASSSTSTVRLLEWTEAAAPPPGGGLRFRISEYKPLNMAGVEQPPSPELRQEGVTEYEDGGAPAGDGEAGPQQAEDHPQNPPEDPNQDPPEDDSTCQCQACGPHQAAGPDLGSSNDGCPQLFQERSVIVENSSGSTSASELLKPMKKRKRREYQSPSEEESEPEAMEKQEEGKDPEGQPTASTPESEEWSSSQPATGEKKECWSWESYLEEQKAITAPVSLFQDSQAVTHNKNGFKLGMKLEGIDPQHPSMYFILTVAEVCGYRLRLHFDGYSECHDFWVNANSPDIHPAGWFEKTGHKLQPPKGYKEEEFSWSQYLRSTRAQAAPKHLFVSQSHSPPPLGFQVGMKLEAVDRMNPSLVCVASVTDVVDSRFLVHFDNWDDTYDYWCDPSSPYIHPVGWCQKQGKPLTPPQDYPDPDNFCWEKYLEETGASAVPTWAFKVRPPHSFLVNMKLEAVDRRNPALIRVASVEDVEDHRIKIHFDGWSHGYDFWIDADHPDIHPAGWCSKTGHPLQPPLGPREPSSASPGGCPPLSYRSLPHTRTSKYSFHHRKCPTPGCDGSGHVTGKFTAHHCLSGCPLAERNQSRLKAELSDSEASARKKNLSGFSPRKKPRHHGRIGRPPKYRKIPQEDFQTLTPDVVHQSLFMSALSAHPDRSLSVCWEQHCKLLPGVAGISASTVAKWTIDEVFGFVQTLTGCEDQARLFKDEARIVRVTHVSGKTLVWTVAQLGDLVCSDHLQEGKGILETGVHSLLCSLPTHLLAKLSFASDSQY
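Read-out is AlphaScreen signal from streptavidin donor and nickel chelate acceptor beads (10 ug/mL final each) bridging L3MBTL1 (50 nM) and biotinylated K9-monomethylated H3(1-15) peptide (75 nM), after 30 min compound exposure at room temperature.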
JMJD2A Tudor inh: qHTS Assay for Inhibitors of JMJD2A-Tudor Domain. AID 504339, 2011. actives 4.4% (n = 390,000). AlphaScreen JMJD2A-Tudor / H3K4me3 peptide binding. Lysine-specific demethylase 4A (Homo sapiens), O75164. Potency, µM (highest dose often 114 µM), usual class: inhibitors; note: nearly all actives have a fitted effect of over 50% in size
BAZ2B block: qHTS Assay for Inhibitors of BAZ2B; actives 4.4% (n = 360,000); Bromodomain adjacent to zinc finger domain protein 2B (Homo sapiens), Q9UIF8; Potency, µM (doses to about 114 µM), actives largely listed as inhibitors; AlphaScreen BAZ2B-H3K14Ac peptide displacement; note: nearly all actives have a fitted effect of over 60% in size
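AlphaScreen displacement of biotin-H3(5-23)K14Ac peptide (50 nM final) from BAZ2B (50 nM final) in PBS pH 7.4, 0.01% Tween-20; complex preformed 30 min RT, then compounds (top 110 uM) 30 min RT, beads 20 min dark.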
VDR inh: Inhibitors of the vitamin D receptor (VDR): qHTS | Vitamin D3 receptor (Homo sapiens), P11473 | VDR-SRC2-3 peptide fluorescence polarization, 2 h | Potency, µM, hits mostly inhibitors | actives 0.93% (n = 400,000) | AID 504847, 2011
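VDR–SRC2-3 interaction, FP format. Cmpds 23 nl via pintool, brief spin, 2 h ambient incubation.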
TbPYK inh: qHTS of Trypanosoma Brucei Inhibitors: Confirmatory Assay for Cherry-picked Compounds; actives 67% (n = 890); recombinant TbPYK, Kinase-Glo ATP luminescence; Potency, µM (series often up to 76.9 µM), actives largely listed as inhibitors; shares compounds with PLK1 PBD block; AID 720569, 2013; note: nearly all actives have a fitted effect of over 70% in size
TbPYK orthogonal: qHTS of Trypanosoma Brucei Inhibitors: Orthogonal Assay for Cherry-picked Compounds | shares compounds with PLK1 PBD block | recombinant TbPYK, ADP-Glo luminescence, 60 min | actives 62% (n = 890) | Potency, µM (top dose mostly 76.9 µM), actives largely listed as inhibitors; note: nearly all actives have a fitted effect of over 75% in size
Numbers stand for hits; 0 = inactive; ? = inconclusive; - = no result shown; [ ] = dose if it differs, or a comment. Calls come from the whole dose curve; as a rule, active = well fitted curve in the direction sought with a large enough effect; inconclusive = small, poorly fitted or top-dose-only effect, or another doubt; inactive = no such curve, though single readings can be large; an effect the other way counts as inactive or inconclusive.

SMILES | PLK1 PBD block | HP1b binding inh | L3MBTL1 inh | JMJD2A Tudor inh | BAZ2B block | VDR inh | TbPYK inh | TbPYK orthogonal
O=C(NNc1cccc(Cl)n1)Nc1ccc(Cl)cc1 | 0 | 0 | 0 | 0 | 0 | 0 | - | -
O=C(CN1CCCCC1)N/N=C/c1cccc(C(F)(F)F)c1 | 0 | 0 | - | 0 | - | 0 | - | -
CC1CN2C(c3ccc([N+](=O)[O-])cc3)=CSC2=N1 (stereo not drawn) | ? | ? | 0[2.29 µM] | 79.4µM | 0 | ? | 6.31µM | 12.6µM
Cc1ccc(-c2ccc(C(=O)O)o2)cc1Cl | 0 | 0 | 0 | 0 | 0 | 0 | - | -
COc1cc2c(cc1OC)C(=O)C(Br)CC2 (stereo not drawn) | 0.947µM | - | - | - | - | - | 10µM | 5.62µM
O=C(Cn1nnc2sc(-c3ccccc3)cc2c1=O)Nc1cccc(C(F)(F)F)c1 | - | 0 | - | 0 | 0 | 0 | - | -
COC(=O)c1cc(-c2ccc(C)o2)nc2ccccc12 | 15µM | ? | 0 | ? | ? | 79.4µM | ? | ?
Nc1sc2c(c1C(=O)NC1CCS(=O)(=O)C1)CCCC2 (stereo not drawn) | 26.7µM | 0 | 0 | 0 | 0 | ? | 14.1µM | 15.8µM
CC1=C/C(=C(/c2cc(C)c(O)c(Br)c2)c2ccccc2S(=O)(=O)O)C=C(Br)C1=O | ? | 31.6µM | - | ? | 17.8µM | 0 | 22.4µM | 0
CSc1nsc(SC)c1NC(=O)N1CCCC1 | 0 | 0 | 0 | 0 | 0 | 0 | ? | 31.6µM
CS(=O)(=O)N1CCN(c2ccc([N+](=O)[O-])cc2C(F)(F)F)CC1 | 0 | 0 | 0 | 0 | 0 | ? | ? | ?
Cc1ccc(-c2cc(C(=O)N3CC(C)CC(C)C3)c3ccccc3n2)o1 (stereo not drawn) | 23.8µM | ? | - | 28.2µM | 79.4µM | ? | 25.1µM | 35.5µM
CC(CCO)Nc1nc2c(c(=O)n(C)c(=O)n2C)n1Cc1ccc(Br)cc1 (stereo not drawn) | - | 0 | - | 0 | 0 | 0 | - | -
O=[N+]([O-])c1cccc(/C=N/Nc2nnc(-c3ccccc3)c(-c3ccccc3)n2)c1 | 0 | 0 | 0 | 0 | 0 | 0 | - | -
COc1ccc(N2C3=C(CC4=C2CCCC4=O)C(=O)CCC3)cc1 | 21.2µM | 0 | 0 | 56.2µM | 0 | 0 | 0 | 0
O=C(NC(=S)NNC(=O)c1ccccc1[N+](=O)[O-])c1ccc(Br)cc1 | ? | 0 | 0 | 0 | 0 | 0 | ? | ?
O=C(Nc1ccccc1C(=O)NCCCn1ccnc1)c1ccccc1 | 0 | 0 | - | 0 | 0 | 0 | - | -
O=C(CCSCCC(=O)NCc1ccco1)NCc1ccco1 | 21.2µM | ? | ? | 20µM | 56.2µM | ? | ? | ?
CC1(C)Cc2c(c(N3CCOCC3)nc3sc(C(=O)Nc4cccc(Cl)c4)c(N)c23)CO1 | ? | 0 | - | 0 | 0 | 0 | 1.12µM | 3.55µM
CN(C)c1ccc(Cc2cc3c(O)ccc(O)c3cc(Cc3ccc(N(C)C)cc3)c2=O)cc1 | 0.947µM | ? | - | 3.16µM | - | 44.7µM | 3.55µM | 3.55µM
COCCn1c(=O)c(-c2ccc(F)c(F)c2)nc2cncnc21 | - | - | - | - | - | 0 | - | -
CC(=O)NC(=S)c1c(N)n(Cc2ccccc2)c(=O)n(C)c1=O | - | - | - | - | 0 | - | - | -
COc1ccc2c(c1)CC(C(=O)Nc1ccc(Br)c(C)c1)CO2 (stereo not drawn) | - | 0 | - | 0 | 0 | 0 | - | -
CCOc1ccccc1-n1c(=S)sc2c(=O)n(-c3ccc(C)cc3)c(=S)[nH]c21 | 6.7µM | 0 | - | ? | 0 | ? | 4.47µM | 6.31µM
C=CCN1C(=O)/C(=c2\sc3nc(=O)c(Cc4ccccc4Cl)nn3c2=O)c2ccccc21 | 11.9µM | ? | 0 | 70.8µM | ? | 35.5µM | 35.5µM | 39.8µM
SMILES | PLK1 PBD block | HP1b binding inh | L3MBTL1 inh | JMJD2A Tudor inh | BAZ2B block | VDR inh | TbPYK inh | TbPYK orthogonal
O=C1C=CC(=O)C(C2=C3C(=O)N(CCc4ccccc4)CC(=O)N3CCC2)=C1 | ? | 6.31µM | 0 | 3.16µM | 50.1µM | 31.6µM | 0.562µM | 0.891µM
COc1ccc(S(=O)NC2CCCCC2)c(OC)c1C (stereo not drawn) | 0 | 0 | 0 | ? | 0 | 0 | 22.4µM | 20µM
O=C1OC(c2ccc3ccccc3c2O)(c2ccc3ccccc3c2O)c2ccccc21 | 4.74µM | ? | - | 31.6µM | - | ? | 12.6µM | 12.6µM
Cc1cc(C)nc(NS(=O)(=O)c2ccc(NC(=O)Cc3ccccc3)cc2)n1 | ? | 0 | - | 0 | 0 | 0 | - | -
O=C(c1ccc([N+](=O)[O-])cc1)N1CCCC1 | 0 | 0 | 0 | 0 | 0 | 0 | - | -
CCOC1=CC2=C(C(=O)C(Cl)=CC2=O)[C@@H]2CN(S(=O)(=O)c3ccc(C)cc3)[C@@H](c3ccccc3)[C@H]12 | 6.7µM | - | - | - | - | - | 1.41µM | 2µM
CCOC(=O)c1ccc(N=c2ssnc2Cl)cc1 | 2.12µM | 7.94µM | - | 14.1µM | 28.2µM | 15.8µM | 15.8µM | 15.8µM
CCC(=O)/C=C1/Sc2ccccc2N1CC | 26.7µM | 0 | 0 | ? | 0 | ? | ? | 17.8µM
COc1cc(C[C@@H](C)[C@@H](C)Cc2ccc(O)c(OC)c2)ccc1O | 0 | 0 | 0 | ? | - | 0 | - | -
CC1(C)Cc2c(C#N)c(NCCc3ccccc3)nc(-c3ccco3)c2CO1 | ? | 0 | 0 | 0 | 0 | ? | ? | 12.6µM
COc1ccccc1NC(=O)Cn1c(=O)n(-c2ccc(C)cc2)c(=O)c2c1cnn2C | - | 0 | - | 0 | 0 | 0 | - | -
O=S(=O)(NCCC1=CCCCC1)c1cccc(S(=O)(=O)N2CCOCC2)c1 | 2.67µM | 0 | 0 | ? | 0 | 0 | 0 | 0
CCOC(=O)C(=O)N=Nc1c(O)n(C)c2ccccc12 | 0 | 0 | 0 | 0 | 0 | 0 | - | -
CCc1cccc(NC(=O)c2nc(-c3ccncc3)no2)c1 | - | 0 | - | 0 | 0 | 0 | - | -
Cc1cc(C)c(NC(=O)COC(=O)c2cccc3c2C(=O)c2ccccc2C3=O)c(C)c1 | 0 | 0 | 0 | ? | 0 | 0 | - | -
O=C(O)Cc1ccc2sc(-c3ccccc3)nc2c1 | 0 | 0 | 0 | 0 | 0 | 0 | 31.6µM | 0
COc1ccc(NC(=O)C2=CCN(S(=O)(=O)c3ccccc3)CC2)cc1OC | 0 | 0 | - | 0 | ? | 0 | - | -
CC(C)Oc1ccc(CCc2n[nH]c(=S)n2-c2ccccc2)cc1 | 0 | 0 | 0 | 0 | 0 | 0 | - | -
